# Compound activity deposited in PubChem by University of Kansas High Throughput Screening Laboratory.
# Sampled rows, rich in hits. Any-hit rate of the full collection: about 3.5%.
# Pf apPOL block = Pf-apPOL DNA polymerase inhibition; Recombinant Pf-apPOL, molecular beacon fluorescence, 1.5 h; inhibition, % at 10 µM; actives 0.25% (n = 210,000)
# mHTT CaM bind = mHTT-calmodulin interaction abrogation; AID 1671202; AlphaScreen His-mHTT/GST-CaM binding, luminescence; inhibition, % at 15 µM; actives 3.6% (n = 190,000); P42858;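 further: 0% = both proteins with DMSO and 100% = one protein alone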
# * hit, by the source's call; i = inactive; . = not tested or not shown. No stated cut-off is given here; in the data, active means inhibition above about 50%; inactive means the rest.
SMILES,Pf apPOL block,mHTT CaM bind
COc1ccc(N=C2NC(=O)/C(=C\c3ccco3)S2)cc1,-21,43
Cc1nn(-c2ccccc2)c(N2CCOCC2)c1[N+](=O)[O-],-4,.
COc1ccc(-c2csc(Nc3ccc(C)c(Cl)c3)n2)cc1F,-1,88*
Cn1ccc2c(-c3cccc4ccccc34)cc3c(c21)C1CCC3C1 (stereo unspecified),-2,1
N#Cc1ccc(CNC(=O)Nc2ccc(OCc3ccccc3)cc2)cc1,-10,.
COc1ccc2cc(C(=O)NC(C)=O)c(=Nc3ccccc3F)oc2c1,-2,0
Cc1ccc(NC(=O)c2cccnc2-c2ccsc2)c(C)c1,1,1
COc1ccc(Cl)cc1N(CC(=O)N1CCN(Cc2ccccc2)CC1)S(C)(=O)=O,-1,20
COc1ccc([C@@H]2C[C@H](c3ccccc3)Oc3cc(OC)c(OC)c(OC)c32)cc1,-4,18
CC(C)(C)n1nc2c(c1NC(=O)COc1ccc(Cl)cc1)CSC2,6,57*
Nc1ccc2[nH]c3ccccc3c2c1,6,99*
COc1ccc(-c2nnc(SCc3ccc(OC)c([N+](=O)[O-])c3)n2-c2ccccc2)cc1OC,-3,42
Cn1c(=O)c2c(nc(NCCO)n2Cc2ccccc2Cl)n(C)c1=O,7,2
Oc1c(Cl)cc(Br)cc1C=Nc1ccc2ncccc2c1,0,82*
CCc1onc(C)c1C1CCCN1C(=O)c1ccn(CC)n1 (stereo unspecified),3,-6
CCOCCN1CCn2c1nc(C)c(C)c2=O,-8,-7
CC1=NN(C(=O)COc2ccc(Cl)c(C)c2)C(O)(C(F)(F)F)C1 (stereo unspecified),-9,20
CC1(C)C(=O)OC(c2ccc(Cl)cc2)C2(CCCCC2)C1=O (stereo unspecified),-1,-6
COc1cc(OC)cc(C2=NC3(CCCC3)N(C(=O)c3cc(OC)c(OC)c(OC)c3)C2=S)c1,-5,52*
COc1cc2c(cc1OC)C(COc1ccc(F)cc1)N(C(=O)c1ccc(F)cc1)CC2 (stereo unspecified),-10,57*
O=C(c1ccco1)N1CCC(c2nc(-c3ccccc3)n[nH]2)CC1,6,11
COc1ccc(-c2cc3c(c4c2ccn4C)C2CCC3C2)cc1OC (stereo unspecified),1,74*
CC(C)CCNC(=O)c1ccc([N+](=O)[O-])cc1Cl,-3,-3
O=C(Cc1ccc([N+](=O)[O-])cc1)Nc1ccc2c(c1)OCO2,-6,2
COc1ccc(Cl)cc1NC(=O)C1CCN(c2nccc3sccc23)CC1,-3,100*
SMILES,Pf apPOL block,mHTT CaM bind
Cc1cccc(NC(=O)N2CCn3cccc3C2C(C)C)c1 (stereo unspecified),-10,4
COc1cccc(-c2nc(C3CCN(C(=O)c4ccccc4)CC3)no2)c1,0,13
O=C(Nc1c2c(nn1-c1cccc(Cl)c1)CSC2)c1cc2ccccc2oc1=O,-1,2
COc1ccc(N(CC(=O)NC2CCCCC2)S(=O)(=O)c2ccc(C)cc2)cc1OC,0,10
CCN1CCN(c2ncc3c(n2)CCN(Cc2ccc(Br)cc2)C3)CC1,2,76*
Cn1cccc1/C=N/NC(=O)CCCC(=O)N/N=C/c1cccn1C,.,i
O=C1/C(=C/C=C/c2ccco2)CC/C1=C\C=C\c1ccco1,1,84*
COc1ccc(NC(=O)COc2ccc(F)cc2)cc1N1CCCC1=O,-12,-4
N#C/C(=C\c1cccc(Br)c1)c1nc(-c2cccc([N+](=O)[O-])c2)cs1,-1,1
CC(C)(C)c1cc(CCC(=O)NNC(=O)c2ccco2)cc(C(C)(C)C)c1O,1,7
CN(C)c1ccc(C(=O)Nc2nnc(-c3ccc(Br)cc3)o2)cc1,-30,60*
COc1cccc(N2CC(C(=O)Nc3c(C(N)=O)oc4ccccc34)CC2=O)c1 (stereo unspecified),-3,59*
CCC(C)c1ccccc1OCCCN1CCN(C)CC1 (stereo unspecified),-8,4
O=C1OCCN1C(=O)[C@H]1[C@H](c2ccc(F)cc2)C(c2cccc(Cl)c2)=NN1c1ccccc1,1,19
CC1=C(C(=O)Nc2ccc(F)cc2)C(c2cccnc2)C2=C(CCCC2=O)N1 (stereo unspecified),-1,4
CCc1ccc(C(=O)N2CCC3(C2)C(=O)Nc2ccccc23)cc1 (stereo unspecified),-5,42
O=C1C(=O)N(Cc2ccc(F)cc2)c2ccc([N+](=O)[O-])cc21,-2,11
COc1ccc(C(O)CN2CCN(c3ccccc3)CC2)cc1 (stereo unspecified),10,6
CC(C)(C)N=C1Nc2ccccc2NC12CCCN(C(=O)COc1ccc(F)c(F)c1)C2 (stereo unspecified),8,100*
Cc1ccc(C2=C(c3ccccc3)C(=O)C(c3ccccc3)=C2c2ccc(Cl)cc2)cc1,-4,.
O=C1Nc2ccc(F)cc2/C1=C/c1ccc(F)cc1,0,17
